A short description of experiment [1]: NCI Yeast Anticancer Drug Screen. Data for the rad50 strain (AID 155).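 Further: 0% = growth of vehicle-only cultures of the same strain.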 The conditions noted are these: S. cerevisiae rad50 strain growth inhibition, stronger effect = higher value. The essentials:
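Readout: growth inhibition relative to vehicle-treated cultures. Compound exposure was carried out in a genetically defined yeast strain deficient in DNA damage repair.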

A short description of experiment [2]: NCI Yeast Anticancer Drug Screen. Data for the mec2-1 strain (AID 157). The conditions noted are these: S. cerevisiae mec2-1 strain, stronger effect = higher value. The essentials:
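Using mec2-1 yeast: add compound, measure growth, express inhibition versus vehicle-treated cultures.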

Experiment [3] in a line: NCI Yeast Anticancer Drug Screen. Data for the sgs1 mgt1 strain (AID 161).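 Further: 0% = growth of cultures given vehicle only.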 Particulars: S. cerevisiae sgs1 mgt1 strain, stronger effect = higher value. The essentials:
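Percent growth inhibition was derived by comparing compound-exposed mutant yeast with vehicle-exposed cultures. The strain carries alterations in DNA damage repair.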

Experiment [4] in a line: NCI Yeast Anticancer Drug Screen. Data for the cln2 rad14 strain (AID 165).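 Further: 0% = growth equal to vehicle treated cultures.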 Particulars: S. cerevisiae cln2 rad14 strain, stronger effect = higher value. The essentials: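 Yeast strain cln2 rad14, bearing defects in cell cycle control and DNA repair, serves as the test system; values reflect growth inhibition compared with vehicle.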
A short description of experiment [5]: NCI Yeast Anticancer Drug Screen. Data for the bub3 strain (AID 167). Particulars: S. cerevisiae bub3 mutant strain, stronger effect = higher value. The essentials:
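Readout: yeast growth inhibition, expressed relative to vehicle-only wells. The test organism is a mutant strain from a panel with lesions in DNA repair or checkpoint genes.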

Experiment [6] can be described thus: NCI Yeast Anticancer Drug Screen. Data for the mlh1 rad18 strain (AID 175). Particulars: S. cerevisiae mlh1 rad18 strain growth inhibition, stronger effect = higher value. The essentials: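 Steps: expose repair-defective yeast to compound; measure growth; express inhibition against vehicle-treated controls.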
Setting [7] is: at 5.0 µM (retest, dose inferred, filed as 0.5).
Where [8] appears, read: at 50.0 µM (retest, dose inferred, filed as 5.0).

This is part of a sample that, as a whole, favours compounds with a hit. Of some 79,000 tested, about 15% had one in any assay. Values without a mark were called inactive. The source made the active and inactive calls. No stated cut-off is given here; in the data, active means growth inhibition above about 70%; inactive means the rest.

This passage reports growth inhibition results from PubChem BioAssay (NCI).

Consider `CC(C)(C)[Si](C)(C)O/N=C\c1cccc(O[Si](C)(C)C(C)(C)C)c1`, for which the growth inhibition in experiment [1] (setting [7]) is -3%; in experiment [1] (setting [8]), 97% (active); in experiment [1] (at 50.0 µM), 48%; in experiment [2] (setting [7]), -6%; in experiment [2] (setting [8]), 95% (active); in experiment [2] (at 50.0 µM), 12.3%. Also, the growth inhibition is 0% in experiment [3] (setting [7]); 99% (active) in experiment [3] (setting [8]); 78.5% (active) in experiment [3] (at 50.0 µM); -13% in experiment [4] (setting [7]); 97% (active) in experiment [4] (setting [8]); 54.8% in experiment [4] (at 50.0 µM). Besides, the growth inhibition was 3% in experiment [5] (setting [7]); 94% (active) in experiment [5] (setting [8]); 36% in experiment [5] (at 50.0 µM); -3% in experiment [6] (setting [7]); 98% (active) in experiment [6] (setting [8]); 76.8% (active) in experiment [6] (at 50.0 µM).
For the compound `COC(=O)C1(COCc2ccccc2)CCCC2OC21` (stereo not given), the growth inhibition in experiment [1] (setting [7]) was 16%; in experiment [1] (setting [8]), -2%; in experiment [1] (at 50.0 µM), 2.95%; in experiment [2] (setting [7]) it was 6%; in experiment [2] (setting [8]) it was -4%; in experiment [2] (at 50.0 µM) it was -5.2%. For the same compound, the growth inhibition in experiment [3] (setting [7]) is -31%; in experiment [3] (setting [8]), -2%; in experiment [3] (at 50.0 µM), 10.4%; in experiment [4] (setting [7]), 19%; in experiment [4] (setting [8]), 43%; in experiment [4] (at 50.0 µM), -2.55%. Also, the growth inhibition in experiment [5] (setting [7]) was 5%; in experiment [5] (setting [8]), 79% (active); in experiment [5] (at 50.0 µM), 2.45%; in experiment [6] (setting [7]), 9%; in experiment [6] (setting [8]), 10%; in experiment [6] (at 50.0 µM) it was 6.5%.
Take `Clc1ccc(SSc2ccc(Cl)cn2)nc1`: the growth inhibition in experiment [1] (setting [7]) was 5%; in experiment [1] (setting [8]), 69%; in experiment [1] (at 50.0 µM) it was 78.2% (active); in experiment [2] (setting [7]) it was 6%; in experiment [2] (setting [8]), 96% (active); in experiment [2] (at 50.0 µM) it was 96.3% (active). The growth inhibition in experiment [3] (setting [7]) is 17%; in experiment [3] (setting [8]) it was 96% (active); in experiment [3] (at 50.0 µM), 57.9%; in experiment [4] (setting [7]), -4%; in experiment [4] (setting [8]), 51%; in experiment [4] (at 50.0 µM), 20.6%. Besides, the growth inhibition in experiment [5] (setting [7]) was -3%; in experiment [5] (setting [8]), 97% (active); in experiment [5] (at 50.0 µM) it was 82.8% (active); in experiment [6] (setting [7]) it was 11%; in experiment [6] (setting [8]), 92% (active); in experiment [6] (at 50.0 µM), 81.1% (active).
Take `O=C1C2=C(CCCC2)C(=O)c2ccccc21`: the growth inhibition in experiment [1] (setting [7]) was 6%; in experiment [1] (setting [8]) it was 76% (active); in experiment [1] (at 50.0 µM), 25.4%; in experiment [2] (setting [7]) it was 8%; in experiment [2] (setting [8]), 79% (active); in experiment [2] (at 50.0 µM) it was 13.7%. For the same compound, the growth inhibition is 11% in experiment [3] (setting [7]); 71% (active) in experiment [3] (setting [8]); 28% in experiment [3] (at 50.0 µM); 3% in experiment [4] (setting [7]); 15% in experiment [4] (setting [8]); -30.5% in experiment [4] (at 50.0 µM). Moreover, the growth inhibition in experiment [5] (setting [7]) was 35%; in experiment [5] (setting [8]) it was 79% (active); in experiment [5] (at 50.0 µM), 60.4%; in experiment [6] (setting [7]), 7%; in experiment [6] (setting [8]) it was 43%; in experiment [6] (at 50.0 µM), 68.5%.
On to `CC(CCC(=O)O)[C@H]1CCC2[C@@H]3CC(O)[C@@H]4CC(O)CC[C@]4(C)C3CC[C@@]21C` (stereo not given in full), for which the growth inhibition in experiment [1] (setting [7]) is -5%; in experiment [1] (setting [8]) it was 44%; in experiment [1] (at 50.0 µM), 75.4% (active); in experiment [2] (setting [7]), -10%; in experiment [2] (setting [8]) it was 58%; in experiment [2] (at 50.0 µM), 74.5% (active). Moreover, the growth inhibition in experiment [3] (setting [7]) was 5%; in experiment [3] (setting [8]) it was 64%; in experiment [3] (at 50.0 µM) it was 77.3% (active); in experiment [4] (setting [7]) it was 14%; in experiment [4] (setting [8]), 70% (active); in experiment [4] (at 50.0 µM) it was 76.2% (active). The growth inhibition in experiment [5] (setting [7]) was -6%; in experiment [5] (setting [8]) it was 84% (active); in experiment [5] (at 50.0 µM) it was 50.5%; in experiment [6] (setting [7]), -8%; in experiment [6] (setting [8]), 71% (active); in experiment [6] (at 50.0 µM), 67.7%.
Turning to `CC[n+]1c(/C=C/c2ccc(N(C)C)cc2)ccc2ccccc21`, the growth inhibition in experiment [1] (setting [7]) was -5%; in experiment [1] (setting [8]), 99% (active); in experiment [1] (at 50.0 µM) it was 99% (active); in experiment [2] (setting [7]), 23%; in experiment [2] (setting [8]), 99% (active); in experiment [2] (at 50.0 µM), 99.2% (active). Besides, the growth inhibition in experiment [3] (setting [7]) was -2%; in experiment [3] (setting [8]), 99% (active); in experiment [3] (at 50.0 µM), 98% (active); in experiment [4] (setting [7]), -5%; in experiment [4] (setting [8]), 98% (active); in experiment [4] (at 50.0 µM), 99% (active). Also, the growth inhibition in experiment [5] (setting [7]) was 1%; in experiment [5] (setting [8]) it was 99% (active); in experiment [5] (at 50.0 µM), 98.8% (active); in experiment [6] (setting [7]), 13%; in experiment [6] (setting [8]), 99% (active); in experiment [6] (at 50.0 µM), 98.5% (active).
In the case of `O=[N+]([O-])c1ccccc1N=Nc1c(O)[nH]c2ccc(S(=O)(=O)O)cc12`, the growth inhibition in experiment [1] (setting [7]) was 73% (active); in experiment [1] (setting [8]), 96% (active); in experiment [1] (at 50.0 µM), 97.7% (active); in experiment [2] (setting [7]), 36%; in experiment [2] (setting [8]) it was 87% (active); in experiment [2] (at 50.0 µM) it was 97.8% (active). For the same compound, the growth inhibition is 68% in experiment [3] (setting [7]); 93% (active) in experiment [3] (setting [8]); 95.9% (active) in experiment [3] (at 50.0 µM); 85% (active) in experiment [4] (setting [7]); 94% (active) in experiment [4] (setting [8]); 95.6% (active) in experiment [4] (at 50.0 µM). The growth inhibition in experiment [5] (setting [7]) is 87% (active); in experiment [5] (setting [8]) it was 97% (active); in experiment [5] (at 50.0 µM) it was 97.8% (active); in experiment [6] (setting [7]), 90% (active); in experiment [6] (setting [8]), 98% (active); in experiment [6] (at 50.0 µM) it was 98.4% (active).
Take `COc1ccc(C2C3C(=O)OCCOC(=O)C3C2c2ccc(OC)c(OC)c2)cc1OC` (stereo not given): the growth inhibition in experiment [1] (setting [7]) was 1%; in experiment [1] (setting [8]) it was 49%; in experiment [1] (at 50.0 µM) it was 12.5%; in experiment [2] (setting [7]) it was 13%; in experiment [2] (setting [8]) it was 51%; in experiment [2] (at 50.0 µM), 17.2%. The growth inhibition in experiment [3] (setting [7]) is 4%; in experiment [3] (setting [8]), 49%; in experiment [3] (at 50.0 µM) it was 14.2%; in experiment [4] (setting [7]), 21%; in experiment [4] (setting [8]), 59%; in experiment [4] (at 50.0 µM), 7.7%. Also, the growth inhibition in experiment [5] (setting [7]) was 15%; in experiment [5] (setting [8]), 62%; in experiment [5] (at 50.0 µM), 18.9%; in experiment [6] (setting [7]) it was 15%; in experiment [6] (setting [8]) it was 67%; in experiment [6] (at 50.0 µM) it was 37.5%.
In the case of `O=C(O)C1C(Br)(c2ccccc2)C1(Br)c1ccccc1` (stereo not given), the growth inhibition was 47% in experiment [1] (setting [7]); 90% (active) in experiment [1] (setting [8]); 90.7% (active) in experiment [1] (at 50.0 µM); -1% in experiment [2] (setting [7]); 30% in experiment [2] (setting [8]); 17.7% in experiment [2] (at 50.0 µM). Further, the growth inhibition in experiment [3] (setting [7]) is 9%; in experiment [3] (setting [8]), 70% (active); in experiment [3] (at 50.0 µM) it was 69%; in experiment [4] (setting [7]) it was 25%; in experiment [4] (setting [8]) it was 93% (active); in experiment [4] (at 50.0 µM) it was 83.8% (active). For the same compound, the growth inhibition was -3% in experiment [5] (setting [7]); 10% in experiment [5] (setting [8]); 7.05% in experiment [5] (at 50.0 µM); -8% in experiment [6] (setting [7]); 55% in experiment [6] (setting [8]); 59.9% in experiment [6] (at 50.0 µM).
Consider `c1ccc(CC[n+]2csc3ccccc32)cc1`, for which the growth inhibition in experiment [1] (setting [7]) was -2%; in experiment [1] (setting [8]) it was 73% (active); in experiment [1] (at 50.0 µM), 57%; in experiment [2] (setting [7]), 0%; in experiment [2] (setting [8]), 84% (active); in experiment [2] (at 50.0 µM) it was 50.5%. The growth inhibition in experiment [3] (setting [7]) was -2%; in experiment [3] (setting [8]), 81% (active); in experiment [3] (at 50.0 µM) it was 36.3%; in experiment [4] (setting [7]), -8%; in experiment [4] (setting [8]) it was 35%; in experiment [4] (at 50.0 µM), 31.8%. Besides, the growth inhibition is 0% in experiment [5] (setting [7]); 90% (active) in experiment [5] (setting [8]); 63.8% in experiment [5] (at 50.0 µM); -2% in experiment [6] (setting [7]); 83% (active) in experiment [6] (setting [8]); 54.6% in experiment [6] (at 50.0 µM).
